# Results: PubChem BioAssay AID1461 (National Center for Advancing Translational Sciences (NCATS), 2008)
# The campaign covered roughly 220,000 compounds. About 2,300 (1%) were called active. Where a call stands in place of a potency, no number is given. Another 6% or so got no clear call; they are omitted. Calls come from the whole dose curve; as a rule, active = well fitted inhibition curve with a large enough effect; inconclusive = small, poorly fitted or top-dose-only effect, or effect the other way; inactive = no such curve, though single readings can be large or run the other way. Many of the other results were omitted from the sample, so actives are more common in it than they were.
# Molecular target: Neuropeptide S receptor (Homo sapiens) (UniProt Q6W5P4)
# Test: qHTS Assay for Antagonists of the Neuropeptide S Receptor: cAMP Signal Transduction; note: nearly all actives have a fitted effect of over 50% in size
# Conditions: CHO-NPSR cells, cAMP TR-FRET, antagonist mode; series mostly up to 38.3 µM
# Excerpt: NIH Chemical Genomics Center [NCGC] NIH Molecular Libraries Probe Production centers Network [MLPCN] MLPCN Grant: X01-DA026210-01 Assay Submitter (PI): Heilig, Markus Alexander NCGC Assay Overview: Neuropeptide S receptor (NPSR), previously known as GPR154, is a recently de-orphanized G protein coupled receptor. Its endogenous ligand is the 20 amino acids peptide Neuropeptide S (NPS). […] NPS and its receptor are found in various tissues. Specifically they are highly expressed in brain areas that have been implicated in modulation of arousal, stress and anxiety. Central administration of NPS in mice produces an unusual profile of activity by inducing wakefulness and arousal, while at the same time suppressing anxiety. Therefore, NPSR may represent a novel drug target for the treatment of sleep and anxiety disorders. To identify NPSR antagonists, we developed a cell-based cAMP assay. NPS can stimulate the production of cAMP in Chinese hamster ovary cells stably expressing NPS receptor. This change in intracellular cAMP level can be detected by a homogeneous LANCE cAMP assay based on the TR-FRET (time resolved fluorescence resonance energy transfer) between a europium-labeled cAMP tracer complex and a cAMP-specific antibody labeled with Alexa Fluor 647. The europium-labeled cAMP tracer complex is formed by the tight interaction between Biotin-cAMP (b-cAMP) and streptavidin labeled with Europium-W8044 chelate (Eu-SA). Light pulse at 320 nm excites the europium of the cAMP tracer and the energy emitted is transferred to the Alexa molecule bound to the cAMP antibody, generating a TR-FRET signal at 665 nm. Residual energy from the europium will produce a light at 620 nm. The native unlabeled cAMP from cell lysates competes with the europium-cAMP tracer for antibody binding and reversely reduces the emission signal of Alexa by interrupting FRET between the two labeled molecules. Both emission signals from the FRET donor (620 nm) and the acceptor (665 nm) can be detected by a plate reader in the TRF mode. Expression of result in fluorescence ratio (665 nm/620 nm) helps to normalize differences due to cell density and reagent dispensing. This assay was successfully optimized to a 1536-well plate format.
# NCGC Assay Protocol Summary: A Chinese hamster ovary (CHO) cell line stably expressing the NPS receptor (CHO-NPSR) was obtained from Dr. Heilig lab at NIAAA and maintained in F-12 Kaighn's media (Invitrogen, Carlsbad, CA, 21127) supplemented with 10 % FBS, 100 units/ml penicillin, 100 ug/ml streptomycin and 250 ug/ml geneticin at 37C, 5% CO2 in a humidified atmosphere. Before the assay, aliquots of cells were frozen and stored at -135C. The assay was performed in 1536-well format. Data are reported for both the ratio of the two emission wavelengths, and also for the component 'donor' channel, Em2=620. Data were normalized to the controls for basal activity (DMSO only) and 100% inhibition (No NPS control). IC50 values were determined from concentration-response data modeled with the standard Hill equation. NPS 1536-well assay protocol: (1) Fresh or frozen CHO-NPSR cells were suspended in F-12 Kaighn's media supplemented with 10 % FBS, 100 units/ml penicillin and 100 ug/ml streptomycin. Cells were plated at 4 ul/well (1200 cells) to white, tissue culture treated 1536-well plates, and then cultured at 37C, 5 % CO2 for 16 to 30 hours. (2) Add 23 nl/well of compound in DMSO solution. The final titration for each compound was between 0.6 nM and 46 uM. (3) Add 1 ul of stimulation reagent (1X HBSS buffer, 5 mM HEPES, 0.1% BSA, 500 uM RO-201724 (Sigma-Aldrich, B8279), 1.5% Alexa 647-labeled anti-cAMP antibody (from Perkin Elmer), 100 nM NPS) (4) Incubation at 37C, 5 % CO2 for 60 min. (5) Add 1 ul/well detection reagent. Detection reagent was prepared by adding biotin labeled cAMP (4%), streptavidin labeled with Europium-W8044 chelate (1.33%) and TritonX-100 (1%) to detection buffer. […]
# Potency is the fitted concentration of half-maximal effect.
# Neuropeptide S receptor (Homo sapiens), sequence (Q6W5P4 whole entry, looked up): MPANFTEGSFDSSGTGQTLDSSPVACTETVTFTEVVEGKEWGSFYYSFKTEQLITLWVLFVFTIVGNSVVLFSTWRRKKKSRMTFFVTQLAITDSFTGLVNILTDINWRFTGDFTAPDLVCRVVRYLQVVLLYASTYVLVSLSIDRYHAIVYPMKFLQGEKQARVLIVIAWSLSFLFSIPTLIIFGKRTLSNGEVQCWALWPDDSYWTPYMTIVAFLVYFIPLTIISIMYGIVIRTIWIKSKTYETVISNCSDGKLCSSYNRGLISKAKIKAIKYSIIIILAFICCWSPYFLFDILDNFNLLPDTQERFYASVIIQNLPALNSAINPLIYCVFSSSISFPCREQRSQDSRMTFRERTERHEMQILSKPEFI
Structure (SMILES),Potency,"activity change, negative = inhibition"
Cc1nc(CNS(=O)(=O)c2cc([N+](=O)[O-])ccc2C)cs1,inactive,
C=CCn1c(=S)[nH]c2nc3c(cc2c1=O)COC(C)(C)C3,inactive,
Cc1ccc(C)c2[nH]c(=O)c(CN(Cc3cccnc3)C(=S)NCc3ccco3)cc12,inactive,
COC(C[C@@H](O)[C@H](C)[C@H](O)COCc1ccccc1)OC,inactive,
O=C(Cn1nnc(N2CCCCC2)n1)c1ccc(Cl)c(Cl)c1,inactive,
O=C(Cc1nc2ccccc2[nH]c1=O)c1ccc(Cl)cc1,inactive,
COc1ccc(NC(=O)C2=NNC(=O)CC2)cc1S(=O)(=O)N1CCCCC1,inactive,
COc1ccc(NC(=O)/C(Cl)=C(/Cl)S(=O)Cc2ccc(C)cc2)cn1 (stereo unspecified),1 µM (active),
CC1(C)CCCC2=C1CC1C(=O)N(c3ccccc3)C(=O)C1C2 (stereo unspecified),inactive,
COc1ccccc1P(=O)(c1ccccc1)c1ccccc1NC(C)=O (stereo unspecified),inactive,
Cc1ccc(C(=O)CS(C)(=O)=O)cc1,inactive,
Cc1ccc(S(=O)(=O)N2CC(=O)Nc3ccccc32)cc1C,inactive,
C/C(Cc1ccccc1)=N\NC(=O)CNC(=O)c1ccc2c(c1)OCCO2,inactive,
Cc1ccccc1NC(=O)c1ccccc1,inactive,
COC(=O)c1cn(C(=O)c2ccc(Cl)cc2)c2ccccc12,inactive,
O=C(CSc1nc2ccccc2s1)Nc1ccc(C(=O)O)cc1,inactive,
CCOC(=O)c1c(C)[nH]c(=S)c(C#N)c1-c1ccccc1,7.94 µM (active),
CCC(=O)c1ccc(OCC(=O)Nc2ccc3nc(C)sc3c2)cc1,inactive,
O=C(Nc1ccc(S(=O)(=O)Nc2nccs2)cc1)c1cccc(S(=O)(=O)N2CCOCC2)c1,inactive,
O=C(CCCl)Nc1ccc(S(=O)(=O)NCc2ccco2)cc1,inactive,
C=CCn1c(N)c(C(=O)OCC(C)C)c2nc3ccccc3nc21,inactive,
Cc1csc(Nc2ccc(Cl)cc2)[n+]1-c1ccc(Cl)cc1,10 µM (active),

Structure (SMILES),Potency,"activity change, negative = inhibition"
CCc1nnc(NS(=O)(=O)c2ccc(NC(=S)NC(=O)c3cccs3)cc2)s1,inactive,
COc1ccc(CN2C(=O)C(C)S/C2=N/N=C/c2ccco2)cc1 (stereo unspecified),inactive,
CC(OC(=O)c1ccc(NS(=O)(=O)c2ccc3[nH]c(=O)[nH]c3c2)cc1)C(=O)Nc1cccc(Cl)c1Cl (stereo unspecified),inactive,
N#Cc1c(NCCO)ccc([N+](=O)[O-])c1NCCO,inactive,
C=CCNC(=O)CSc1nc2scc(-c3ccco3)c2c(=O)n1CC=C,inactive,
CCC(C)NC(=O)c1c(N)n(/N=C/c2cccs2)c2nc3ccccc3nc12 (stereo unspecified),inactive,
Cc1noc(C)c1S(=O)(=O)Nc1cc(C(F)(F)F)ccc1N1CCOCC1,inactive,
CCC(=O)NCCc1nc2ccccc2n1CC,inactive,
CCOC(=O)c1cc2c(=O)n3ccccc3nc2n(CC(C)C)c1=NC(=O)c1c(-c2c(F)cccc2Cl)noc1C,3.98 µM (active),
COc1cc(/C=C2/C(=O)NN(c3ccc(F)cc3)C2=O)cc([N+](=O)[O-])c1O,inactive,
Cc1ccc(CSc2nnc(-c3cnccn3)n2C)cc1,inactive,
CC(=O)NC(=S)Nc1ccc(NC(=S)NC(=O)c2ccc([N+](=O)[O-])cc2)cc1,inactive,
O=C(CNCc1cccs1)Nc1cc(S(=O)(=O)N2CCCC2)ccc1Cl,inactive,
O=C(O)c1cccnc1Sc1ncnc2sc3c(c12)CCC3,inactive,
O=c1c2ccccc2c(-c2ccccc2)nn1Cc1ccccc1,inactive,
O=c1ccnc(Nc2ccc(Cl)cc2)[nH]1,,1.3% [at 7.67 µM] (inactive)
COc1ccccc1N(C)S(=O)(=O)c1ccc(C(=O)NC2CCCCCC2)cc1,inactive,
COc1ccc(C(=O)Cc2cnn(-c3ccccc3)c2)c(O)c1,inactive,
Cc1nc(=O)c(-c2ccccc2)c(C)n1-c1ccc(Br)cc1,inactive,
NC(=S)Nc1c(Cl)cccc1Cl,,7.17% [at 7.67 µM] (inactive)
Cc1cc(N2C(=O)C(=O)/C(=C(/O)c3ccc(Cl)cc3)C2c2cccc(Br)c2)no1 (stereo unspecified),12.6 µM (active),
CCOC(=O)c1cc(NC(=O)c2ccc(Cl)cc2)c(=O)oc1-c1ccccc1,inactive,

Structure (SMILES),Potency,"activity change, negative = inhibition"
O=C(O)C1CCN(c2ccc([N+](=O)[O-])cc2[N+](=O)[O-])CC1,inactive,
O=C(CC(=O)Nc1ccc(Cl)c(Cl)c1)N/N=C/c1ccc(O)cc1,inactive,
CC(C)CCn1c(CN(C)Cc2ccccc2)nc2c1c(=O)n(C)c(=O)n2C,,-20.1% [at 46.1 µM] (inactive)
C/C(=N/OC(=O)c1c(-c2c(F)cccc2Cl)noc1C)c1cnccn1,inactive,
CCOC(=O)CC1C(=O)NCCN1c1nc2c(C)cccn2c(=O)c1/C=C1\SC(=S)N(C(C)CC)C1=O (stereo unspecified),12.6 µM (active),
N#CC1=C(SCc2ccc(C#N)cc2)N=C(N)C(c2nc(-c3ccccc3)cs2)C12CCCCC2 (stereo unspecified),3.98 µM (active),
Cc1cc(C)c(C2C3=C(Nc4c2c(C)nn4-c2ccccn2)c2ccccc2C3=O)c(C)c1 (stereo unspecified),10 µM (active),
Cc1cc(C)c2[nH]c(=O)c(C(c3nnnn3Cc3ccc4c(c3)OCO4)N3CCCC3)cc2c1 (stereo unspecified),,-22.9% [at 46.1 µM] (inactive)
Cc1cc(C)c2c3c(sc2n1)C(c1ccccc1)C(C#N)=C(N)O3 (stereo unspecified),10 µM (active),
O=c1c2cc(-c3ccccc3)sc2nc2n1N=C(c1cccs1)CS2,inactive,
Brc1ccc2ncnc(NCc3cccnc3)c2c1,inactive,
CC(C)Cn1c(CN(Cc2ccccc2)Cc2ccccc2)nc2c1c(=O)n(C)c(=O)n2C,12.6 µM (active),
COc1ccc(C(=O)C2CCCN(Cc3ccc4nonc4c3)C2)c(C)c1 (stereo unspecified),inactive,
CCOc1ccc(-c2n[nH]c(C)c2-c2ccccn2)c(O)c1,inactive,
COc1cc2c(cc1OC)C(/C=C/c1ccco1)=NCC2,inactive,
CC(C)n1c(CN2CCN(Cc3ccccc3)CC2)nc2ccccc21,inactive,
Cc1ccccc1CSc1nnc(CCCCCNC(=O)OC(C)(C)C)o1,inactive,
CSc1c(SCc2ccccc2)cnn(Cc2ccccc2)c1=O,10 µM (active),
Cc1cccc(NC(=O)c2sc(-c3ccccc3)nc2-c2ccc([N+](=O)[O-])cc2)c1,inactive,
CC[C@@H](C)[C@@H](C(=O)N1CCN(C(=O)OC(C)(C)C)CC1)n1cc(CCC(=O)O)nn1,inactive,
CCOC(=O)CN(Cc1ccc(OC)c(OC)c1)S(=O)(=O)c1ccc(OC)cc1,inactive,
O=C(Nc1nnc(COc2ccccc2)s1)Nc1ccccc1F,inactive,
